Results reported in PubChem BioAssay (NCI).
“And” between values parts separate entries of the source, which are not always exact repeats. Equal entries are not always repeated. The panel holds about 83,000 compounds, 20% with a hit somewhere; the sample as a whole holds those more often.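 Testing used 96-well plates and a 48-hour single-concentration exposure. Example: -40 means 40% of the starting cells died.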 The source made the active and inactive calls. The calls were made as follows: active = growth percent below 10; inactive = the rest.

The compounds below were run on DU-145 prostate (assay: NCI-60 one-dose screen, 48 h (100 = growth as untreated, 0 = no growth, -100 = all killed)). Details: 10 µM.

Row | Structure (SMILES) | growth
1 | COc1ccc(C(C#N)=C2C=CC(=NO)C=C2)cc1 | 72.4% (inactive)
2 | CC1CCC2(C(=O)O)CCC3(C)C(=CCC4C5(C)CC(O)C(O)C(C)(CO)C5C(O)CC43C)C2C1C (stereo not given) | 110% (inactive)
3 | COc1ccc2c(c1)[nH]c1c(/C=C/c3ccccc3)nccc12 | 103% (inactive)
4 | O=C(O)c1ccccc1.[Ag] | 105% (inactive)
5 | Cc1cc(O)c2c(c1O)C(=O)C13C(=C2O)C(=O)C2C(O)C1C1C(O)C3C(=O)C3=C(O)c4c(O)cc(C)c(O)c4C(=O)C321 (stereo not given) | -6.49% (active)
6 | S=C1SCN(CCc2ccccc2)CN1CCc1ccccc1 | 93% (inactive)
7 | Cc1cc(C)c(N2C(=O)CC(Sc3ccccc3N)C2=O)c(C)c1 (stereo not given) | 89.5% (inactive)
8 | COc1ccc2oc(-c3ccc(Cl)cc3)c(N3CCN(C)CC3)c2c1 | 24.3% (inactive)
9 | NCc1c(O)ccc2ccccc12 | 109% (inactive)
10 | O=C(NC(=S)Nc1ccccn1)c1ccccc1 | 96.2% (inactive)
11 | CN(CC(=O)O)c1ccc(/C=C/c2ccnc3ccccc23)cc1 | 97.7% (inactive)
12 | Cc1c(-c2ccccc2)[nH]c2ccccc12 | 107% (inactive)
13 | S=P(N1CC1)(N1CC1)N1CC1 | 121% (inactive) and 71.9% (inactive)
14 | ClCCn1c(CCl)nc2ccc(Cl)cc21 | -59.3% (active)
15 | CN(C)c1ccc(/C=C/c2ccnc3ccccc23)cc1N | 83.5% (inactive)
16 | COc1ccc(N)c2c1C(=O)c1ccccc1C2=O | 112% (inactive)
17 | CC[C@@]1(OC(=O)CN(C)C)C(=O)OCc2c1cc1n(c2=O)Cc2cc3c(N)cccc3nc2-1 | 4.87% (active)
18 | Cc1cc(N=C2C=CC(=[N+](C)C)C=C2)c(N)cc1N | 104% (inactive)
19 | CC(=O)O[C@H]1C(=O)[C@@]2(C)[C@H]([C@H](OC(=O)c3ccccc3)[C@]3(O)C[C@H](OC(=O)[C@H](O)[C@@H](NC(=O)c4ccccc4)c4ccccc4)C(C)=C1C3(C)C)[C@]1(OC(C)=O)CO[C@@H]1C[C@@H]2O | -49.5% (active) and -4.6% (active)
20 | O=C1C(Cl)=C(Cl)C(Cl)(Cl)C(Cl)C1(Cl)Cl (stereo not given) | 114% (inactive)

The compounds below were run on K-562 leukemia in the same assay as above. Details: 10 µM.

Row | Structure (SMILES) | growth
21 | COc1ccc(C(C#N)=C2C=CC(=NO)C=C2)cc1 | 46.6% (inactive)
22 | CC1CCC2(C(=O)O)CCC3(C)C(=CCC4C5(C)CC(O)C(O)C(C)(CO)C5C(O)CC43C)C2C1C (stereo not given) | 106% (inactive)
23 | COc1ccc2c(c1)[nH]c1c(/C=C/c3ccccc3)nccc12 | 36.1% (inactive)
24 | O=C(O)c1ccccc1.[Ag] | 90.3% (inactive)
25 | Cc1cc(O)c2c(c1O)C(=O)C13C(=C2O)C(=O)C2C(O)C1C1C(O)C3C(=O)C3=C(O)c4c(O)cc(C)c(O)c4C(=O)C321 (stereo not given) | 9.5% (active)
26 | S=C1SCN(CCc2ccccc2)CN1CCc1ccccc1 | 55.8% (inactive)
27 | Cc1cc(C)c(N2C(=O)CC(Sc3ccccc3N)C2=O)c(C)c1 (stereo not given) | 47.4% (inactive)
28 | COc1ccc2oc(-c3ccc(Cl)cc3)c(N3CCN(C)CC3)c2c1 | -24.7% (active)
29 | NCc1c(O)ccc2ccccc12 | 99.1% (inactive)
30 | O=C(NC(=S)Nc1ccccn1)c1ccccc1 | 143% (inactive)
31 | CN(CC(=O)O)c1ccc(/C=C/c2ccnc3ccccc23)cc1 | 50.5% (inactive)
32 | Cc1c(-c2ccccc2)[nH]c2ccccc12 | 110% (inactive)
33 | S=P(N1CC1)(N1CC1)N1CC1 | 109% (inactive) and 53.2% (inactive)
34 | ClCCn1c(CCl)nc2ccc(Cl)cc21 | -23.7% (active)
35 | CN(C)c1ccc(/C=C/c2ccnc3ccccc23)cc1N | 31.1% (inactive)
36 | COc1ccc(N)c2c1C(=O)c1ccccc1C2=O | 98.9% (inactive)
37 | CC[C@@]1(OC(=O)CN(C)C)C(=O)OCc2c1cc1n(c2=O)Cc2cc3c(N)cccc3nc2-1 | 9.06% (active)
38 | Cc1cc(N=C2C=CC(=[N+](C)C)C=C2)c(N)cc1N | 57.3% (inactive)
39 | CC(=O)O[C@H]1C(=O)[C@@]2(C)[C@H]([C@H](OC(=O)c3ccccc3)[C@]3(O)C[C@H](OC(=O)[C@H](O)[C@@H](NC(=O)c4ccccc4)c4ccccc4)C(C)=C1C3(C)C)[C@]1(OC(C)=O)CO[C@@H]1C[C@@H]2O | -6.92% (active) and 5.96% (active)
40 | O=C1C(Cl)=C(Cl)C(Cl)(Cl)C(Cl)C1(Cl)Cl (stereo not given) | 102% (inactive)
